# From PubChem BioAssay (EPA / NIEHS)
# Active and inactive are the calls of the source. How the source made its calls: active means hit-call score of the fitted dose curve at least 0.9, where 1 is the maximum; inactive means score below 0.9.
# Key:
# [1] = read-out: Human Leukocyte Antigen - DR isotype (HLADR), HLA-DRA (gene 3122); test: BSK_BE3C_HLADR: BioMAP Diversity Plus: BE3C Assay for Human Leukocyte Antigen - DR isotype (HLADR) Biomarker Activity (AID 2283032); settings: primary human bronchial epithelial cells; actives raise or lower the signal
# How it was run: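 Human primary bronchial epithelial cells (BE3C system) exposed to compound for 24 hours; cell-surface HLA-DR measured by ELISA, fitted bidirectionally relative to DMSO. Total protein by SRB in parallel cultures tracked cytotoxicity.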
# [2] = read-out: Vascular cell adhesion molecule 1 (VCAM1), VCAM1 (gene 7412); test: BSK_4H_VCAM1: BioMAP Diversity Plus: 4H Assay for Vascular cell adhesion molecule 1 (VCAM1) Biomarker Activity (AID 2283033); settings: primary human endothelial cells (HUVEC); actives raise or lower the signal
# How it was run: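 Primary human umbilical vein endothelial cells, 4H stimulation system, treated for 24 h; cell-surface VCAM-1 quantified by ELISA. Bidirectional fitting against DMSO; cytotoxicity tracked by SRB total-protein staining in parallel cultures.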
# [3] = read-out: Interferon-gamma inducible Protein 10 (IP10), CXCL10 (gene 3627); test: BSK_BE3C_IP10: BioMAP Diversity Plus: BE3C Assay for Interferon-gamma inducible Protein 10 (IP10) Biomarker Activity (AID 2283034); settings: primary human bronchial epithelial cells; actives raise or lower the signal
# How it was run: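 Primary human bronchial epithelial cells, with IP-10 measured by ELISA 24 hours after chemical dosing. Bidirectional fit against DMSO; cytotoxicity checked by SRB total protein staining in parallel cultures.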
# [4] = read-out: Monokine induced gamma interferon (MIG), CXCL9 (gene 4283); test: BSK_BE3C_MIG: BioMAP Diversity Plus: BE3C Assay for Monokine induced gamma interferon (MIG) Biomarker Activity (AID 2283035); settings: primary human bronchial epithelial cells; actives raise or lower the signal;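 on outcome: MIG protein measured by ELISA in BE3C cultures after 24 h of dosing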
# How it was run: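 ELISA read-out of MIG in human lung bronchial epithelial primary cultures, 24 h post-dosing. Bidirectional curve fit vs DMSO baseline.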
# [5] = read-out: Transforming growth factor beta 1 (TGFb1), TGFB1 (gene 7040); test: BSK_BE3C_TGFb1: BioMAP Diversity Plus: BE3C Assay for Transforming growth factor beta 1 (TGFb1) Biomarker Activity (AID 2283036); settings: primary human bronchial epithelial cells; actives raise or lower the signal
# How it was run: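 Primary human bronchial epithelial cells dosed with chemical; TGF-b1 measured by ELISA 24 h after dosing. Bidirectional curve fitting against DMSO negative control; SRB total-protein staining in parallel cultures gauged cytotoxicity.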
# [6] = read-out: Plasminogen activator inhibitor-1 (PAI1), SERPINE1 (gene 5054); test: BSK_BE3C_PAI1: BioMAP Diversity Plus: BE3C Assay for Plasminogen activator inhibitor-1 (PAI1) Biomarker Activity (AID 2283037); settings: primary human bronchial epithelial cells; actives raise or lower the signal
# How it was run: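 Primary human bronchial epithelial cells (BE3C system) exposed 24 h; PAI-1 quantified by ELISA. Parallel sulforhodamine B staining of total protein flags cytotoxicity. Bidirectional fit versus DMSO.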
# [7] = read-out: urokinase plasminogen activator (uPA), PLAU (gene 5328); test: BSK_BE3C_uPA: BioMAP Diversity Plus: BE3C Assay for urokinase plasminogen activator (uPA) Biomarker Activity (AID 2283038); settings: primary human bronchial epithelial cells; actives raise or lower the signal;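 on outcome: uPA protein level quantified by ELISA in cell cultures; uPA read one day after compound addition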
# How it was run: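 Using confluent primary human lung bronchial epithelial cultures, we dosed chemicals, waited 24 h, then ran a uPA ELISA, fitting bidirectionally against DMSO.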
# [8] = read-out: Urokinase-type plasminogen activator receptor (uPAR), PLAUR (gene 5329); test: BSK_BE3C_uPAR: BioMAP Diversity Plus: BE3C Assay for Urokinase-type plasminogen activator receptor (uPAR) Biomarker Activity (AID 2283039); settings: primary human bronchial epithelial cells; actives raise or lower the signal;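 on outcome: uPAR protein level measured by ELISA on the cells; cells exposed to compound for one day before measurement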
# How it was run: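 Primary human bronchial epithelial cells dosed for 24 h; uPAR quantified by ELISA with bidirectional fitting against DMSO. Overt cytotoxicity assessed in parallel cultures by SRB total-protein staining (0.1% SRB, 560 nm).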
# [9] = read-out: Interleukin-6 (IL6), IL6 (gene 3569); test: BSK_CASM3C_IL6: BioMAP Diversity Plus: CASM3C Assay for Interleukin-6 (IL6) Biomarker Activity for (AID 2283040); settings: primary human coronary artery smooth muscle cells; actives raise or lower the signal
# [10] = read-out: Tissue plasminogen activator (tPA), PLAT (gene 5327); test: BSK_BE3C_tPA: BioMAP Diversity Plus: BE3C Assay for Tissue plasminogen activator (tPA) Biomarker Activity (AID 2283041); settings: primary human bronchial epithelial cells; actives raise or lower the signal;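 on outcome: tPA level quantified by ELISA one day after compound addition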
# How it was run: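 Primary human bronchial epithelial cells in the BE3C system, exposed to compound for 24 h. tPA was quantified by ELISA; DMSO served as baseline, with gain or loss of signal fitted. Cytotoxicity checked in parallel cultures by SRB total-protein staining.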
# [11] = read-out: Interleukin-8 (IL8), CXCL8 (gene 3576); test: BSK_CASM3C_IL8: BioMAP Diversity Plus: CASM3C Assay for Interleukin-8 (IL8) Biomarker Activity (AID 2283042); settings: primary human coronary artery smooth muscle cells; actives raise or lower the signal;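 further: IL-8 protein level quantified by ELISA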
# [12] = read-out: Human Leukocyte Antigen - DR isotype (HLADR), HLA-DRA (gene 3122); test: BSK_CASM3C_HLADR: BioMAP Diversity Plus: CASM3C Assay for Human Leukocyte Antigen - DR isotype (HLADR) Biomarker Activity (AID 2283043); settings: primary human coronary artery smooth muscle cells; actives raise or lower the signal;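 further: cell-surface HLA-DR protein level quantified by ELISA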
# [13] = read-out: Macrophage colony-stimulating factor (MCSF), CSF1 (gene 1435); test: BSK_CASM3C_MCSF: BioMAP Diversity Plus: CASM3C Assay for Macrophage colony-stimulating factor (MCSF) Biomarker Activity (AID 2283044); settings: primary human coronary artery smooth muscle cells; actives raise or lower the signal;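 further: M-CSF protein amount quantified by ELISA after 24 h exposure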
# [14] = read-out: Low-density lipoprotein receptor (LDLR), LDLR (gene 3949); test: BSK_CASM3C_LDLR: BioMAP Diversity Plus: CASM3C Assay for Low-density lipoprotein receptor (LDLR) Biomarker Activity (AID 2283045); settings: primary human coronary artery smooth muscle cells; actives raise or lower the signal;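 further: LDLR protein level on the cell surface quantified by ELISA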
# [15] = read-out: Monocyte Chemoattractant Protein-1 (MCP1), CCL2 (gene 6347); test: BSK_CASM3C_MCP1: BioMAP Diversity Plus: CASM3C Assay for Monocyte Chemoattractant Protein-1 (MCP1) Biomarker Activity (AID 2283046); settings: primary human coronary artery smooth muscle cells; actives raise or lower the signal;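 further: MCP-1 level quantified by ELISA 24 h after dosing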
# [16] = BSK_CASM3C_Proliferation: Cell Proliferation Assessment in the BioMAP Diversity Plus: CASM3C Assay (AID 2283047); settings: primary human coronary artery smooth muscle cells;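 further: sulforhodamine B total protein stain as relative cell number at 560 nm; sub-confluent cells exposed 48 h before staining; fitted both ways against DMSO so gain or loss of cell number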
# [17] = read-out: Monokine induced gamma interferon (MIG), CXCL9 (gene 4283); test: BSK_CASM3C_MIG: BioMAP Diversity Plus: CASM3C Assay for Monokine induced gamma interferon (MIG) Biomarker Activity (AID 2283048); settings: primary human coronary artery smooth muscle cells; actives raise or lower the signal;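 further: MIG protein level measured by ELISA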
# [18] = read-out: serum amyloid A (SAA), SAA1 (gene 6288); test: BSK_CASM3C_SAA: BioMAP Diversity Plus: CASM3C Assay for serum amyloid A (SAA) Biomarker Activity (AID 2283049); settings: primary human coronary artery smooth muscle cells; actives raise or lower the signal;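 further: SAA protein level quantified by ELISA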
# [19] = BSK_CASM3C_SRB: Viability Assessment in the BioMAP Diversity Plus: CASM3C Assay (AID 2283050); settings: primary human coronary artery smooth muscle cells
# [20] = read-out: Thrombomodulin, THBD (gene 7056); test: BSK_CASM3C_Thrombomodulin: BioMAP Diversity Plus: CASM3C Assay for Thrombomodulin Biomarker Activity (AID 2283051); settings: primary human coronary artery smooth muscle cells; actives raise or lower the signal;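 further: thrombomodulin protein level measured by ELISA 24 h after dosing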
compound,measurement,setting,value
CC(C)(C)c1ccccc1,outcome,[1],inactive
same,outcome,[2],inactive
same,outcome,[3],inactive
same,outcome,[4],inactive
same,outcome,[5],inactive
same,outcome,[6],inactive
same,outcome,[7],inactive
same,outcome,[8],inactive
same,outcome,[9],inactive
same,outcome,[10],inactive
same,outcome,[11],inactive
same,outcome,[12],inactive
same,outcome,[13],inactive
same,outcome,[14],inactive
same,outcome,[15],inactive
same,outcome,[16],inactive
same,outcome,[17],inactive
same,outcome,[18],inactive
same,outcome,[19],inactive
same,outcome,[20],inactive
O=C(N[C@@H](c1ccccc1)[C@@H]1CCCCN1)c1cccc(C(F)(F)F)c1Cl,AC50,[1],33.2 µM (active)
same,outcome,[2],inactive
same,AC50,[3],33.5 µM (active)
same,AC50,[4],34.7 µM (active)
same,AC50,[5],36.7 µM (active)
same,AC50,[7],28.7 µM (active)
same,AC50,[8],33.3 µM (active)
same,outcome,[9],inactive
same,AC50,[10],24 µM (active)
same,outcome,[11],inactive
same,outcome,[12],inactive
same,outcome,[13],inactive
same,AC50,[14],15.4 µM (active)
same,outcome,[15],inactive
same,AC50,[16],30.3 µM (active)
same,outcome,[17],inactive
same,outcome,[18],inactive
same,AC50,[19],30.9 µM (active)
same,outcome,[20],inactive
CCCCC(CC)COC(=O)CCCCCCCC(=O)OCC(CC)CCCC (configuration not stated),outcome,[1],inactive
same,outcome,[2],inactive
same,outcome,[3],inactive
same,outcome,[4],inactive
same,outcome,[5],inactive
same,outcome,[7],inactive
same,outcome,[8],inactive
same,outcome,[9],inactive
same,outcome,[10],inactive
same,outcome,[11],inactive
same,outcome,[12],inactive
same,outcome,[13],inactive
same,outcome,[14],inactive
same,outcome,[15],inactive
same,outcome,[16],inactive
same,outcome,[17],inactive
same,outcome,[18],inactive
same,outcome,[19],inactive
same,outcome,[20],inactive
CC(COCC(C)OC(=O)c1ccccc1)OC(=O)c1ccccc1 (configuration not stated),outcome,[1],inactive
same,outcome,[2],inactive
same,outcome,[3],inactive
same,outcome,[4],inactive
same,outcome,[5],inactive
same,outcome,[6],inactive
same,outcome,[7],inactive
same,outcome,[8],inactive
same,outcome,[9],inactive
same,outcome,[10],inactive
same,outcome,[11],inactive
same,outcome,[12],inactive
same,outcome,[13],inactive
same,outcome,[14],inactive
same,outcome,[15],inactive
same,outcome,[16],inactive
same,outcome,[17],inactive
same,outcome,[18],inactive
same,outcome,[19],inactive
same,outcome,[20],inactive
CSc1ccc(Oc2ccc(S(N)(=O)=O)cc2CN(C)C)cc1C,outcome,[1],inactive
same,outcome,[2],inactive
same,outcome,[3],inactive
same,outcome,[4],inactive
same,outcome,[5],inactive
same,outcome,[6],inactive
same,outcome,[7],inactive
same,outcome,[8],inactive
same,outcome,[9],inactive
same,outcome,[10],inactive
same,outcome,[11],inactive
same,outcome,[12],inactive
same,outcome,[13],inactive
same,outcome,[14],inactive
same,outcome,[15],inactive
same,AC50,[16],20 µM (active)
same,outcome,[17],inactive
same,outcome,[18],inactive
same,outcome,[19],inactive
same,outcome,[20],inactive
CC(C)(O)c1ccc(CNC(=O)c2cccnc2Oc2ccc(F)cc2)cc1,outcome,[1],inactive
same,outcome,[2],inactive
same,outcome,[3],inactive
same,outcome,[4],inactive
same,outcome,[5],inactive
same,outcome,[6],inactive
same,outcome,[7],inactive
same,outcome,[8],inactive
same,outcome,[9],inactive
same,outcome,[10],inactive
same,outcome,[11],inactive
same,AC50,[12],2.12 µM (active)
same,outcome,[13],inactive
same,outcome,[14],inactive
same,outcome,[15],inactive
same,outcome,[16],inactive
same,outcome,[17],inactive
same,outcome,[18],inactive
same,outcome,[19],inactive
same,outcome,[20],inactive
O=C1O[C@H]([C@H](O)CO)C(O)=C1O,outcome,[1],inactive
same,outcome,[2],inactive
same,outcome,[3],inactive
same,outcome,[4],inactive
same,outcome,[5],inactive
same,outcome,[7],inactive
same,outcome,[8],inactive
same,outcome,[9],inactive
same,outcome,[10],inactive
same,outcome,[11],inactive
same,outcome,[12],inactive
same,outcome,[13],inactive
same,outcome,[14],inactive
same,outcome,[15],inactive
same,outcome,[16],inactive
same,outcome,[17],inactive
same,outcome,[18],inactive
same,outcome,[19],inactive
same,outcome,[20],inactive
